aSyn 5UTR act – Activators via SNCA 5'UTR binding, MLPCN | hit rate 7.1% among 300,000 | alpha-synuclein 5'UTR reporter, activators screen | AID 1814 | activity score, % (tested at 7.5 µM), hits read low; in the data active = activity score below about -60%
* = called active by the depositor. Only a sample is shown.

`NC(=O)c1cc(Cc2ccccc2)sc1NC(=O)c1ccco1` gave aSyn 5UTR act -215*.
For Cc1nc(NC(=O)c2ccccc2)sc1C the results were aSyn 5UTR act -86*.
For Oc1oc(-c2ccccc2)nc1/C=N/c1ccccn1 the results were aSyn 5UTR act -86*.
For O=C(COc1ccc2ccc(=O)oc2c1)Nc1nccs1 the results were aSyn 5UTR act -85*.
`CC(=O)Nc1ccc(-c2csc(Nc3cc(C)ccn3)n2)cc1` gave aSyn 5UTR act -101*.
For CCOC(=O)c1sc(NC(=O)Nc2cccc(Cl)c2)cc1C the results were aSyn 5UTR act -110*.
For COC(=O)c1cnn(-c2cc(Oc3cccc(C)c3)ncn2)c1N the results were aSyn 5UTR act -138*.
For CCN(CC)c1ccc(/C=C2\SC(=O)N(C(C)C)C2=O)o1 the results were aSyn 5UTR act -103*.
CCc1nnc(NC(=O)CSc2ccc(-c3ccc(-n4cccn4)cc3)nn2)s1 was read as aSyn 5UTR act -98*.
Screening CCN(CC)CCn1c2ccccc2c2nc3ccccc3nc21 returned aSyn 5UTR act -213*.
Screening CC(=O)N(C)c1ccc(NC(=O)Nc2ccc(Cl)cc2)cc1 returned aSyn 5UTR act -135*.
`COc1ccc(/C=C2\OC(=O)c3c(OC)cccc32)cc1OC` gave aSyn 5UTR act -200*.
Screening CCOc1ccccc1NC(=O)Cn1nnc(C(=O)NCc2ccco2)c1N returned aSyn 5UTR act 85.
For COc1ccc(/C=C/C(=O)c2ccc(OC)cc2OC)cc1 the results were aSyn 5UTR act -114*.
`S=C(Nc1ccc2cn[nH]c2c1)Nc1ccccc1Cl` gave aSyn 5UTR act -166*.
Screening Cc1nc(NC(=O)c2ccco2)sc1-c1csc(Nc2ccc(Cl)cc2)n1 returned aSyn 5UTR act -70*.
For Cc1ccc(C)c(OCC(=O)Nc2c[nH]c(=O)[nH]c2=O)c1 the results were aSyn 5UTR act 81.
For O=C(Nc1ccccc1)c1cnc2ccccc2n1 the results were aSyn 5UTR act -116*.
`CCn1cc(Br)c(C(=O)Nc2sc3c(c2C(N)=O)CCCC3)n1` gave aSyn 5UTR act -102*.
`O=C(ONc1ccc(N=NC(=O)c2ccccc2O)cc1)c1ccccc1` gave aSyn 5UTR act -86*.
Screening O=C(NC(=O)c1csnn1)Nc1ccccc1Cl returned aSyn 5UTR act -103*.
C=CCNC(=O)C1CC(=O)N(c2ccc(OCc3ccc(F)cc3)cc2)C1 (stereo not drawn) was read as aSyn 5UTR act -95*.
For CC1=NN(c2ccccc2)C(=O)/C1=C\C=C\c1ccccc1 the results were aSyn 5UTR act -127*.
For COC(=O)C1CCN(C(=O)CCCOc2ccccc2)CC1 the results were aSyn 5UTR act -83*.
`O=[N+]([O-])c1ccc(N/N=C/c2c[nH]c3ccccc23)cc1` gave aSyn 5UTR act -139*.
Screening Cc1occc1C(=O)N/N=C/c1ccccc1[N+](=O)[O-] returned aSyn 5UTR act -121*.
For Cc1cccc(NC(=S)N2N=CCC2c2ccccc2)c1 (stereo not drawn) the results were aSyn 5UTR act -125*.
COC(=O)c1cc(C(=O)N2CCN(c3cccc(C)c3C)CC2)cc([N+](=O)[O-])c1 was read as aSyn 5UTR act 78.
For Cc1ccc(/C=N/Nc2ccc(C(=O)O)cc2)o1 the results were aSyn 5UTR act -70*.
For Cc1cccc(-c2nsc(SCC(=O)Nc3ccc4c(c3)OCO4)n2)c1 the results were aSyn 5UTR act -96*.
`Cc1cccc(NC(=O)c2ccc([N+](=O)[O-])s2)n1` gave aSyn 5UTR act -88*.
Screening O=C(c1ccco1)N1CCCN(Cc2cn[nH]c2-c2ccc(-c3ccccc3)cc2)CC1 returned aSyn 5UTR act -95*.
`COc1ccc(CCCC(=O)N/N=C/c2cccc(OC)c2O)cc1C` gave aSyn 5UTR act 74.
For O=C(O)c1ccc(-c2noc(-c3cccc(C(F)(F)F)c3)n2)cc1 the results were aSyn 5UTR act -83*.
Cc1ccc(C(=O)CCC2CCCCC2=O)cc1 (stereo not drawn) was read as aSyn 5UTR act -151*.
For COc1ccc2oc(=O)c(-c3csc(Nc4cccc(O)c4)n3)cc2c1 the results were aSyn 5UTR act -76*.
`O=C(O)c1ccc(-c2nnc(-c3cccc(Br)c3)o2)cc1` gave aSyn 5UTR act -202*.
For O=C(c1cc(-c2ccccc2O)on1)N1CCOCC1 the results were aSyn 5UTR act -115*.
For c1ccc2c(C3=NNC(=NC4CCCCC4)SC3)c[nH]c2c1 the results were aSyn 5UTR act -140*.
Screening Cc1ccc(Nc2ncc3c(n2)CC(C)CC3=O)c(C)c1 (stereo not drawn) returned aSyn 5UTR act -82*.
Screening CNc1cc(CSc2ccc(Cl)cc2)nc(C)n1 returned aSyn 5UTR act -118*.
Screening COc1cccc(-c2nc(-c3ccc4c(c3)NC(=O)CO4)cs2)c1 returned aSyn 5UTR act -197*.
